# The full data set covers some 8,800 targets. This sample favours those with a hit. About 0.5% of all pairs of compound and target were hits. Unmarked numbers belong to inactive results.
# Columns and labels:
# Experiment in all cases: log2 fold change, soluble protein after heating vs DMSO (PISA); higher = thermal stabilisation; K562 lysate, 10 uM; active = over 0.2 and 3.5 SD of the protein, either way, in both replicates (recomputed)
# [1] = compound: NCC(=O)Nc1ccc(-n2nc(C(F)(F)F)cc2-c2ccc3c(ccc4ccccc43)c2)cc1
# Procedure, shortened: (§1)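 To prepare the extract, K562 pellets were dounce-homogenised in PBS pH 7.4 with 1 mM MgCl2, giving crude material at 1 mg/mL protein. This was treated with 10 μM compound for 30 min, then heated in aliquots for 3 min over 48°C-58°C before pooling and addition of NP-40 to 0.5% at 4°C. Centrifugation at 21,000xg for 90 min left soluble protein in the supernatant, which TMTpro 16plex LC-MS/MS quantified with equalised channel sums. Results are log-two fold changes in thermal stability compared with solvent controls, from duplicates.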
# vorinostat = compound: O=C(CCCCCCC(=O)Nc1ccccc1)NO [vorinostat]
# Procedure, shortened: as §1
# silmitasertib = compound: O=C(O)c1ccc2c(c1)nc(Nc1cccc(Cl)c1)c1ccncc12 [silmitasertib]
# Procedure, shortened: as §1
# [2] = compound: O=C1NC(=O)C(c2cnc3ccccn23)=C1c1cn2c3c(cc(F)cc13)CN(C(=O)N1CCCCC1)CC2
# Procedure, shortened: as §1
# entospletinib = compound: c1cn2cc(-c3ccc4cn[nH]c4c3)nc(Nc3ccc(N4CCOCC4)cc3)c2n1 [entospletinib]
# Procedure, shortened: as §1
# UniProt Q8NDZ6, sequence (Q8NDZ6 whole entry, looked up): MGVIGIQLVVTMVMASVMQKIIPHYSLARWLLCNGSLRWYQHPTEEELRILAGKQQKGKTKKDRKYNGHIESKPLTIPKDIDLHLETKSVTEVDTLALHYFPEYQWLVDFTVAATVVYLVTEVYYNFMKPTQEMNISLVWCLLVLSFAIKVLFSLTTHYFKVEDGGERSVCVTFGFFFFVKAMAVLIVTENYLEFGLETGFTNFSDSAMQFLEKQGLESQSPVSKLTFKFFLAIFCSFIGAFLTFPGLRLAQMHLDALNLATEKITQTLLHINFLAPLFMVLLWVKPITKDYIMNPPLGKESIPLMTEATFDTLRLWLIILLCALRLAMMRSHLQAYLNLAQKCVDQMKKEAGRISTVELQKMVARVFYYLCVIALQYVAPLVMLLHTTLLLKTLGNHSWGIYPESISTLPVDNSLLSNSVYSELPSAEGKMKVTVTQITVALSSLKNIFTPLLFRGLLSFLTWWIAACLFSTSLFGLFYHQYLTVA
# UniProt O43156, sequence (O43156 whole entry, looked up): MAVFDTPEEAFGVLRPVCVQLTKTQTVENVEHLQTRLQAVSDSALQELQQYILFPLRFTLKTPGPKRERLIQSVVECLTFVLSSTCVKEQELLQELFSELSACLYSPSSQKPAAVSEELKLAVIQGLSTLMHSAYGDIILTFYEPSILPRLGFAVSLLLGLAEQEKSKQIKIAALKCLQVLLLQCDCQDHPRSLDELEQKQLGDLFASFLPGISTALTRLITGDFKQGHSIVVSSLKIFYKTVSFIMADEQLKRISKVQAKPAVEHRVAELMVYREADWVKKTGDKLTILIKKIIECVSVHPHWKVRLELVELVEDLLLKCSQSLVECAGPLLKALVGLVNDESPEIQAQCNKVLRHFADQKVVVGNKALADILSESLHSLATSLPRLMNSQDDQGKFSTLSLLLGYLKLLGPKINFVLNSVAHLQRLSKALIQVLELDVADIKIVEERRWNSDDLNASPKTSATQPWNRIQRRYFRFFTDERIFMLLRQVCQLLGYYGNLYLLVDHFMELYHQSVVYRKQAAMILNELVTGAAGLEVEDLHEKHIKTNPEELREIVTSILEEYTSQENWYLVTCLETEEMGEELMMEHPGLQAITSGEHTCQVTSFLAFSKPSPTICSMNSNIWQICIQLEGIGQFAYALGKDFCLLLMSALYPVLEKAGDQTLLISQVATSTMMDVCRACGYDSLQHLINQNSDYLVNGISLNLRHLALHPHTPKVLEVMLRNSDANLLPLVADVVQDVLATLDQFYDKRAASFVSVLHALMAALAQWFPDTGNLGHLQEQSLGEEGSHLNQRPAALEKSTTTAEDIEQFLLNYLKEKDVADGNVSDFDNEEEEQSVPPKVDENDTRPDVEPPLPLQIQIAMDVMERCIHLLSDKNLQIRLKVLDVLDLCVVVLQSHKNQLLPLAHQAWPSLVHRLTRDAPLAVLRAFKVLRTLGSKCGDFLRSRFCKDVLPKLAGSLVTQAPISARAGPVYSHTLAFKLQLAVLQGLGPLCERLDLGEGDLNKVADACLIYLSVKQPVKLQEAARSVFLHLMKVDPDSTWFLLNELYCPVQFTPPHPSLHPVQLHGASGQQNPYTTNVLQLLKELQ
# UniProt Q96BS2, sequence (Q96BS2 whole entry, looked up): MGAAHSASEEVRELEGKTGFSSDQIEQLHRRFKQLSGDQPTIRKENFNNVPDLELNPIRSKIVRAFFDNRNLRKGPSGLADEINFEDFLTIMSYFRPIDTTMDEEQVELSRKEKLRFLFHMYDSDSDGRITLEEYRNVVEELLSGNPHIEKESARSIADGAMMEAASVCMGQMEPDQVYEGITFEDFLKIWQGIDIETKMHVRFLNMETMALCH
# UniProt Q12933, sequence (Q12933 whole entry, looked up): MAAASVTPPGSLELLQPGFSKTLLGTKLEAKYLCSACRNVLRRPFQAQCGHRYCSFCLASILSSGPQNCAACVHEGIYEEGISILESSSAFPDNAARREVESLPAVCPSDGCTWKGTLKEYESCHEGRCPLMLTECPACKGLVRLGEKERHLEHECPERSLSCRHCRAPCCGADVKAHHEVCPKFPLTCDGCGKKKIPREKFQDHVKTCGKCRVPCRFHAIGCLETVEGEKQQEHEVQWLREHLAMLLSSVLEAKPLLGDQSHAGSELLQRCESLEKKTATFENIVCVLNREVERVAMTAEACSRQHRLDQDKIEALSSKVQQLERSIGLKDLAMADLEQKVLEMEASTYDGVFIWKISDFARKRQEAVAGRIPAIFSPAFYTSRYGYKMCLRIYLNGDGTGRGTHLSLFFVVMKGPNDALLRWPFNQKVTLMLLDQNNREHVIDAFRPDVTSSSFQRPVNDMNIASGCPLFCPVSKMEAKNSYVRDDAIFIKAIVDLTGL
# UniProt Q96LJ8, sequence (Q96LJ8 whole entry, looked up): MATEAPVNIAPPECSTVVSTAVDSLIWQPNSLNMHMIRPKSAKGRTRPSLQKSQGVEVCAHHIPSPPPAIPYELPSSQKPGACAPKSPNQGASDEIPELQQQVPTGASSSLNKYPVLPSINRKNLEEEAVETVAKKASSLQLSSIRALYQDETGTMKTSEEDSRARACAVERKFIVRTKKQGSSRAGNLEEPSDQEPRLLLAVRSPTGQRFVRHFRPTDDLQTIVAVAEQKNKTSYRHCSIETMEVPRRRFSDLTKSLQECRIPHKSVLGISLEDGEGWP
# UniProt Q9UJT0, sequence (Q9UJT0 whole entry, looked up): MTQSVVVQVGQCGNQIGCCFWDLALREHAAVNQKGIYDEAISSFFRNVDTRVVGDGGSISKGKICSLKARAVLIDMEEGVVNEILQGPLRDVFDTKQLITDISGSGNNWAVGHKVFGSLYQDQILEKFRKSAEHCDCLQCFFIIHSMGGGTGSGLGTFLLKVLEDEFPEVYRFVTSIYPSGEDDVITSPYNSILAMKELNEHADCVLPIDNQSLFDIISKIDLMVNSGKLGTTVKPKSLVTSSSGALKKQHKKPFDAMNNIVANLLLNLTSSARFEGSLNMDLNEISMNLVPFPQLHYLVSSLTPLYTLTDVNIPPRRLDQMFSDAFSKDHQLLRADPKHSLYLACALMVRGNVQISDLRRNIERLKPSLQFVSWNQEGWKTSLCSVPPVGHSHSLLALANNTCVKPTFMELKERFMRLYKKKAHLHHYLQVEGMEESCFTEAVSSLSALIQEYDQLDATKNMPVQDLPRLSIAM
# UniProt Q14157, sequence (Q14157 whole entry, looked up): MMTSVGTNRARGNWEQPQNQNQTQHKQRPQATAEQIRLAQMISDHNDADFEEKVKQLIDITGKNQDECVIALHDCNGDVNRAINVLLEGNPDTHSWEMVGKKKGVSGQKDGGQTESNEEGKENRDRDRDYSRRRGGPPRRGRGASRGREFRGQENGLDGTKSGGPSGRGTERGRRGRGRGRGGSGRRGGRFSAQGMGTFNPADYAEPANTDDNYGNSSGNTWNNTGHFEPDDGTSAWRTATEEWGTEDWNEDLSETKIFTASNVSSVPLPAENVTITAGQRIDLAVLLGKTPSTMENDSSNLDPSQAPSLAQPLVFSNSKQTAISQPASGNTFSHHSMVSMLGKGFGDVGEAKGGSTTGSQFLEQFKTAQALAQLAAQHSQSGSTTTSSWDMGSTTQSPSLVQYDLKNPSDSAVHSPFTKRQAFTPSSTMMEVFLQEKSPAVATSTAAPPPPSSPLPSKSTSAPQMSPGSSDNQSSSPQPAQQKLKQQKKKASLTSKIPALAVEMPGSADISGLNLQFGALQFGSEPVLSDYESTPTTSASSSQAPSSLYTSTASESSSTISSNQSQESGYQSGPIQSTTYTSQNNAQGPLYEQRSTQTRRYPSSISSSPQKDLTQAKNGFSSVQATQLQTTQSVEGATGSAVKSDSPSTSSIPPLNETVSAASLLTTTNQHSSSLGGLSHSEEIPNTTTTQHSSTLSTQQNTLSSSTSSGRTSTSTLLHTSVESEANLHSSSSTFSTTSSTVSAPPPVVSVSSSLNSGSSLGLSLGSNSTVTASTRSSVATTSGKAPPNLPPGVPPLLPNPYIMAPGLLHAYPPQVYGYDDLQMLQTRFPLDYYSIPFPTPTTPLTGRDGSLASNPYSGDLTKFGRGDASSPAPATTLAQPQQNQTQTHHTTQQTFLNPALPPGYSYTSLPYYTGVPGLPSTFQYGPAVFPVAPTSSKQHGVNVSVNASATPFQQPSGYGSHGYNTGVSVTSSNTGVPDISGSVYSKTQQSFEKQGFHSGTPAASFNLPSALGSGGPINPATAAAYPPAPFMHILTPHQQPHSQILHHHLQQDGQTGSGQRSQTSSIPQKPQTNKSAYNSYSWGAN
# UniProt Q15645, sequence (Q15645 whole entry, looked up): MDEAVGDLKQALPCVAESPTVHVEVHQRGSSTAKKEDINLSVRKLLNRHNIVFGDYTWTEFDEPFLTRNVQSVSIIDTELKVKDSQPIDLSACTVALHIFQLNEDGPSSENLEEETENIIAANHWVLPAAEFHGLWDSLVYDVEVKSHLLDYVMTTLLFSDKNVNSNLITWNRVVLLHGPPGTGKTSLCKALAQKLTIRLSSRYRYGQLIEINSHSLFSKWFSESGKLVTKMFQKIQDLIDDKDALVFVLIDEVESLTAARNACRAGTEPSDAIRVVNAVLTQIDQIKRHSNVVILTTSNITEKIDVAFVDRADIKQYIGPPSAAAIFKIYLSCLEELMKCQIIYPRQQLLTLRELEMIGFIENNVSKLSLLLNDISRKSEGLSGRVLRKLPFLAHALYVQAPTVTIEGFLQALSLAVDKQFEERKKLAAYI
# UniProt P28289, sequence (P28289 whole entry, looked up): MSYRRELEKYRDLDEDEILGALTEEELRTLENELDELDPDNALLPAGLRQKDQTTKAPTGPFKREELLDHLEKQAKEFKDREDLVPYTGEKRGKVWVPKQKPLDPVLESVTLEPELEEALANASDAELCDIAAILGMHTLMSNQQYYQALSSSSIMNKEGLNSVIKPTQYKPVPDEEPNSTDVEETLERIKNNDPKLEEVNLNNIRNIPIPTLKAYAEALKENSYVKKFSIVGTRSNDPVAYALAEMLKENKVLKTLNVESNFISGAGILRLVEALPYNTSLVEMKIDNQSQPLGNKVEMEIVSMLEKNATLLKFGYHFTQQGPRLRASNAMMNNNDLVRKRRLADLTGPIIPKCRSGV
# UniProt Q9BZL1, sequence (Q9BZL1 whole entry, looked up): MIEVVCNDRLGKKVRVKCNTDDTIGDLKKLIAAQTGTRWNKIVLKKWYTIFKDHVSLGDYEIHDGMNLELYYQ
Target,log2 fold change [1],log2 fold change (vorinostat),log2 fold change (silmitasertib),log2 fold change [2],log2 fold change (entospletinib)
TMEM14C (UniProt Q9P0S9),-0.032,-0.018,0.013,0.058,0.091
TCF3 (UniProt X6REB3),-0.257,–,–,–,–
UCHL5 isoform 3 (UniProt Q9Y5K5),0.004,-0.081,0,-0.009,-0.003
TGOLN2 isoform 7 (UniProt O43493),-0.02,0.089,0.055,-0.047,-0.019
TRAF2 isoform 2 (UniProt Q12933),0.014,-0.269 (active),0.024,0.031,0.005
TJP1 isoform 2 (UniProt Q07157),0.029,0.041,-0.035,-0.023,-0.043
TNIK isoform 4 (UniProt Q9UKE5),-0.019,-0.135,0.004,-0.114,0.208
TBC1D8B (UniProt Q0IIM8),0.036,0.147,-0.037,0.011,0.131
TK1 (UniProt P04183),0.04,-0.028,-0.001,0.014,0.035
UBTF (UniProt P17480),-0.045,-0.315 (active),0.044,-0.012,0.032
TMEM167B (UniProt Q9NRX6),0.019,0,0.009,-0.033,0.031
TRMT2A (UniProt Q8IZ69),-0.012,-0.366 (active),0.034,-0.007,0.002
TTI2 (UniProt Q6NXR4),0.05,-0.303 (active),0.015,0.034,0.005
TUBGCP3 (UniProt Q96CW5),-0.014,-0.459 (active),-0.014,0.019,-0.003
TESC (UniProt Q96BS2),-0.036,0.058,0.103,-0.014,-0.111
TRIP13 (UniProt Q15645),0.002,-0.472 (active),0.061,-0.002,0.022
TPST2 (UniProt O60704),0.045,0.132,-0.03,-0.048,0.016
TNPO3 (UniProt Q9Y5L0),0.017,-0.317 (active),0.015,0.009,0.022
TTC27 (UniProt Q6P3X3),-0.027,-0.403 (active),0.053,-0.06,-0.002
TRIM23 (UniProt P36406),0.064,0.073,-0.03,-0.02,-0.032
TMEM161B (UniProt Q8NDZ6),-0.084,0.225,0,0.019,-0.026
TXNIP (UniProt Q9H3M7),-0.076,-0.399 (active),0.04,-0.051,0.024
TRADD (UniProt Q15628),0.034,-0.284,0.021,-0.029,0.059
TPX2 (UniProt Q9ULW0),0.003,-0.498 (active),-0.04,0.009,0.015
TNKS (UniProt O95271),-0.009,-0.1,0.06,-0.001,-0.085
TTMP isoform 3 (UniProt Q5BVD1),0.253,0.191,-0.074,0.167,-0.032
TUBB4A (UniProt M0QYM7),0.128,-0.431,0.01,-0.062,0.032

Target,log2 fold change [1],log2 fold change (vorinostat),log2 fold change (silmitasertib),log2 fold change [2],log2 fold change (entospletinib)
TOE1 (UniProt Q96GM8),-0.003,-0.359 (active),0.041,0.002,0.043
UBE4A isoform 2 (UniProt Q14139),0.007,-0.257 (active),0.019,0.029,0.026
TRAPPC6A isoform 2 (UniProt O75865),-0.048,-0.038,0.013,-0.002,-0.157
UBL5 (UniProt Q9BZL1),-0.027,-0.078,0.065,0.077,-0.049
TUBGCP4 (UniProt Q9UGJ1),-0.11,-0.219 (active),0.003,0.02,0.038
TUBB2A (UniProt Q13885),0.034,-0.759 (active),0.016,-0.004,-0.012
TSPAN13 (UniProt O95857),-0.024,0.104,-0.008,0.008,-0.015
TTI1 (UniProt O43156),-0.037,-0.452 (active),0.089,-0.019,-0.017
UBA1 (UniProt P22314),0.018,-0.371 (active),0.01,-0.003,0.02
UBE2L6 (UniProt O14933),-0.071,-0.477 (active),0.037,0,-0.011
UBE3C (UniProt Q15386),-0.009,-0.479 (active),-0.001,0,0.05
TTL (UniProt Q8NG68),-0.027,-0.376 (active),0.021,0.057,0.138
TERF2IP (UniProt Q9NYB0),0.038,0.072,0.008,0.011,0.011
TFPI (UniProt P10646),0.067,0.106,0.01,-0.063,-0.057
TIMM44 (UniProt O43615),0.045,0.245 (active),0.015,0.029,-0.026
TMOD1 (UniProt P28289),0.005,-0.312 (active),0.02,-0.005,0.01
UBXN10 (UniProt Q96LJ8),-0.018,-0.321 (active),-0.005,-0.002,0
UBR4 (UniProt Q5T4S7),0,-0.14,0.027,-0.008,0.009
TRIM33 isoform 2 (UniProt Q9UPN9),-0.005,-0.393 (active),-0.026,-0.04,-0.024
UBL4A (UniProt P11441),-0.036,-0.016,0.04,0.007,-0.011
TIMELESS (UniProt Q9UNS1),0,-0.412 (active),0.018,0.062,0.017
UGDH (UniProt O60701),0.039,-0.206,0.001,0.01,-0.01
TEX30 (UniProt Q5JUR7),0.035,-0.534 (active),0.041,-0.006,0.001
TOR3A (UniProt Q9H497),0.011,0.048,-0.002,-0.016,0.02
TUBE1 (UniProt Q9UJT0),0.024,-0.264 (active),-0.049,-0.036,-0.027
UBAP2L isoform 5 (UniProt Q14157),0.013,0.126,-0.037,-0.018,-0.042
TUBB6 (UniProt Q9BUF5),0.013,-0.558 (active),0.04,0.013,0.004
